Data from PubChem BioAssay (Tox21).
Values joined by “and” are separate entries in the source; they are usually repeats but may differ in a detail not shown here. Equal entries are not always repeated. Records with an inconclusive call do not appear. Some structures have more than one record in an assay (separate samples or runs), and their calls can disagree. Active and inactive are the calls of the source. Unless noted, calls come from the whole dose curve; as a rule, active = well fitted curve in the direction sought with a large enough effect in the repeat runs; inconclusive = weak or mixed curves; inactive = no such curve, though single readings can be large; an effect the other way counts as inactive or inconclusive.

Experiments:
[1] = qHTS assay to identify small molecule agonists of the peroxisome proliferator-activated receptor delta (PPARd) signaling pathway - cell viability counter screen (AID 743211); note: nearly all actives have a fitted effect of over 55% in size; note: potency is the fitted concentration of half-maximal effect
How it was run: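 Multiplexed format: after the 2 h room-temperature LiveBLAzer B/G FRET step, CellTiter-Glo was added to the same wells. Luminescence after 30 min gave cell viability; compound exposure was 17 h at 37C.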

[2] = target: Peroxisome proliferator-activated receptor delta (Homo sapiens) (UniProt Q03181); experiment: qHTS assay to identify small molecule agonists of the peroxisome proliferator-activated receptor delta (PPARd) signaling pathway (AID 743212; calls by dose curve)
Peroxisome proliferator-activated receptor delta (Homo sapiens), sequence (Q03181 whole entry, looked up): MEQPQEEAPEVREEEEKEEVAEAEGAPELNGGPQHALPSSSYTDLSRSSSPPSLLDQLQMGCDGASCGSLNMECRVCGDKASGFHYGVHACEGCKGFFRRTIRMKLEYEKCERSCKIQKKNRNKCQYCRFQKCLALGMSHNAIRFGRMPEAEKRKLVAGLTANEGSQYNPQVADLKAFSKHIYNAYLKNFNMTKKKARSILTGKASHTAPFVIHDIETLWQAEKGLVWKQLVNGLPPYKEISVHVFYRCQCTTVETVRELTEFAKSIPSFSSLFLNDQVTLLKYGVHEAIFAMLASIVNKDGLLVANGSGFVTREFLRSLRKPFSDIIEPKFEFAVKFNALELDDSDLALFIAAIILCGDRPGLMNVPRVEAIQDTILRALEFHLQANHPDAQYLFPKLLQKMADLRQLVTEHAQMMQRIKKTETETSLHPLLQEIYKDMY
How it was run: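 Cells expressing a UAS-driven beta-lactamase reporter (PPARd-bla HEK293H) were given test compounds after a 5 h settle and kept at 37 C. Reporter activity was then measured as FRET fluorescence using LiveBLAzer B/G substrate.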

[3] = qHTS assay to identify small molecule antagonists of the peroxisome proliferator-activated receptor delta (PPARd) signaling pathway - cell viability counter screen (AID 743213); note: nearly all actives have a fitted effect of over 50% in size; note: potency is the fitted concentration of half-maximal effect
How it was run: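 PPARd-bla HEK293H cells (3000/well) got compound plus 300 nM L165041 agonist for 17 h at 37 C. Viability in the same wells came from CellTiter-Glo luminescence after 30 min at room temperature.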

[4] = target: Peroxisome proliferator-activated receptor delta (Homo sapiens) (UniProt Q03181); experiment: qHTS assay to identify small molecule antagonists of the peroxisome proliferator-activated receptor delta (PPARd) signaling pathway (AID 743215; active = well fitted inhibition curve with a large enough effect in the signal ratio in the repeat runs, not every such curve was filed as active; the % refers to the signal ratio;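 note: cells stimulated with agonist L165041 at 300 nM final during compound exposure; series mostly up to about 62 µM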)
How it was run: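 Here, a reporter line (HEK293H, beta-lactamase under a UAS) measures PPARd signaling. Compounds are tested against agonist L165041 at 300 nM final concentration over 17 h at 37 C, with fluorescence read after substrate.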

[5] = qHTS assay to identify small molecule agonists of the farnesoid-X-receptor (FXR) signaling pathway - cell viability counter screen (AID 743218); note: nearly all actives have a fitted effect of over 45% in size; note: potency is the fitted concentration of half-maximal effect
How it was run: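 Quantitative HTS counter screen measuring ATP-based viability via CellTiter-Glo luminescence in HEK 293T cells carrying a UAS-driven beta-lactamase reporter, after 16 h compound exposure at 37 C.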

[6] = qHTS assay to identify small molecule antagonists of the farnesoid-X-receptor (FXR) signaling pathway - cell viability counter screen (AID 743221; active = well fitted cell-killing curve with a large enough effect in the repeat runs, not every such curve was filed as active; note: nearly all actives have a fitted effect of over 50% in size; note: potency is the fitted concentration of half-maximal effect)
How it was run: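 CellTiter-Glo, 30 min RT, luminescence; same wells as the LiveBLAzer FRET read. Cells: FXR-UAS-bla HEK 293T. Treatment: compound with chenodeoxycholic acid 50 uM final, 16 h at 37 C.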

[7] = qHTS assay to identify small molecule agonists of the vitamin D receptor (VDR) signaling pathway - cell viability counter screen (AID 743224); note: nearly all actives have a fitted effect of over 50% in size; note: potency is the fitted concentration of half-maximal effect
How it was run: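 CellTiter-Glo viability readout on VDR-bla cells, measured after 16 h of compound treatment at 37C in the same wells.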

[8] = qHTS assay to identify small molecule antagonists of the vitamin D receptor (VDR) signaling pathway - cell viability counter screen (AID 743225); note: nearly all actives have a fitted effect of over 50% in size; note: potency is the fitted concentration of half-maximal effect
How it was run: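 Cytotoxicity toward the VDR-bla HEK 293T line was scored by ATP-based CellTiter-Glo luminescence, read in the wells already used for the beta-lactamase readout after 16 h compound treatment under 3 nM 1-alpha,25-dihydroxyvitamin D3 stimulation.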

[9] = qHTS assay to identify small molecule agonists of the NFkB signaling pathway (AID 1159509; active = well fitted curve in the direction sought with a large enough effect in the signal ratio in the repeat runs, not every such curve was filed as active; the % refers to the signal ratio; note: series mostly up to about 61 µM)
How it was run: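 Agonist activity was read as beta-lactamase-driven FRET change (460 and 530 nm emission, 405 nm excitation) following 1.5 hr substrate loading at room temperature. Beforehand, ME-180 NFkB-bla reporter cells were treated with compounds for 5 hr at 37 C.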

[10] = qHTS assay to identify small molecule agonists of the endoplasmic reticulum stress response signaling pathway - cell viability counter screen (AID 1159517; calls by dose curve; note: nearly all actives have a fitted effect of over 50% in size; note: potency is the fitted concentration of half-maximal effect)
How it was run: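 Cpd-treated ESRE-bla HeLa (5 hr, 37 C) → LiveBLAzer 2 hr RT → CellTiter-Glo 30 min RT → luminescence.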

[11] = target: Nuclear receptor ROR-gamma (Homo sapiens) (UniProt P51449); experiment: qHTS assay to identify small molecule antagonists of the retinoid-related orphan receptor gamma (ROR-gamma) signaling pathway (AID 1159521; note: nearly all actives have a fitted effect of over 50% in size; note: potency is the fitted concentration of half-maximal effect)
How it was run: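 Readout: ONE-Glo luciferase luminescence, 30 min at room temperature. System: Tet-on RORγ CHO, RORE-LUC. Sequence: compound 2 h, doxycycline 1 uM final, 16 h at 37 C.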

[12] = qHTS assay to identify small molecule agonists of the AP-1 signaling pathway - cell viability counter screen (AID 1159525; calls by dose curve; note: nearly all actives have a fitted effect of over 55% in size; note: potency is the fitted concentration of half-maximal effect)
How it was run: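 Each titration point was normalised to DMSO and tetra n-octyl ammonium bromide controls. The read was Cell Titer Glo luminescence after 30 min at RT, following 5 h compound exposure of ME-180 AP-1-bla cells at 37 °C.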

[13] = qHTS assay to identify small molecule agonists of the AP-1 signaling pathway (AID 1159526; calls by dose curve)
[14] = target: Vitamin D3 receptor (Homo sapiens) (UniProt P11473); experiment: qHTS assay to identify small molecule agonists of the vitamin D receptor (VDR) signaling pathway (AID 743222; calls by dose curve)
Vitamin D3 receptor (Homo sapiens), sequence (P11473 whole entry, looked up): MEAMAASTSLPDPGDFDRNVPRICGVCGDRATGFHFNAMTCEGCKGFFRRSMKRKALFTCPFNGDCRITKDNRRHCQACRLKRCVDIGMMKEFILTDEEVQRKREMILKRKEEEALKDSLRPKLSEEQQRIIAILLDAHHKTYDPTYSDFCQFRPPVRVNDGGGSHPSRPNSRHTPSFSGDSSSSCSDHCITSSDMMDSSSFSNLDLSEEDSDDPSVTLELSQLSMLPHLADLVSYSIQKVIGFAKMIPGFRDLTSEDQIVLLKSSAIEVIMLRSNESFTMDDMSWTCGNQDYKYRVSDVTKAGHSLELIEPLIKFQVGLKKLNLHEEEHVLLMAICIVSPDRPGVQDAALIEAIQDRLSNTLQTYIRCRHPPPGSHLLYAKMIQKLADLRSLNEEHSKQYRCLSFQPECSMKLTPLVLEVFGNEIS
How it was run: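 Tox21 cell reporter format: VDR-bla line, 16 h compound exposure in 5% CO2 at 37C, then fluorescence intensity after 2 h with LiveBLAzer B/G FRET substrate.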

[15] = qHTS assay to identify small molecule antagonists of the retinoid-related orphan receptor gamma (ROR-gamma) signaling pathway - cell viability counter screen (AID 1159520); note: nearly all actives have a fitted effect of over 50% in size; note: potency is the fitted concentration of half-maximal effect
How it was run: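 Tet-on ROR gamma CHO cells (1,000/well) were plated 4 hr, given compounds in DMSO for 2 hr at 37 C, then induced with 1 uM final doxycycline for 16 hr. Viability was read as ATP by CellTiter-Glo luminescence after 30 min.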

[16] = target: Bile acid receptor (Homo sapiens) (UniProt Q96RI1); experiment: qHTS assay to identify small molecule antagonists of the farnesoid-X-receptor (FXR) signaling pathway (AID 743217; active = well fitted inhibition curve with a large enough effect in the signal ratio in the repeat runs, not every such curve was filed as active; the % refers to the signal ratio)
Bile acid receptor (Homo sapiens), sequence (Q96RI1 whole entry, looked up): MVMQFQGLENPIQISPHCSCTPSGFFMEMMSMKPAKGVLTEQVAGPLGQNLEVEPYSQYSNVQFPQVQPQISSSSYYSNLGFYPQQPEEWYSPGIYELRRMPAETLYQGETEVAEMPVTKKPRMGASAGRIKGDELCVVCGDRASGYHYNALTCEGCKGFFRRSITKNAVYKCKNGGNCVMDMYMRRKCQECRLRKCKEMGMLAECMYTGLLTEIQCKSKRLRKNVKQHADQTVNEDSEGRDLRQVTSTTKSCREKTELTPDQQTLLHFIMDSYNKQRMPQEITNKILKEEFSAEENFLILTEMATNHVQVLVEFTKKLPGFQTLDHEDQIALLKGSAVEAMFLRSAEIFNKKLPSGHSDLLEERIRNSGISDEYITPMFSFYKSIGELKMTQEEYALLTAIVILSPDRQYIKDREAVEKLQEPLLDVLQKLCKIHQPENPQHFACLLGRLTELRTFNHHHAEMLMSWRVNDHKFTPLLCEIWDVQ
How it was run: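 Test compounds are pin-transferred onto FXR-bla HEK 293T cells, then chenodeoxycholic acid is added at 50 uM final. After 16 h at 37 °C, LiveBLAzer B/G substrate is applied for 2 h at room temperature and fluorescence read.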

[17] = target: Bile acid receptor (Homo sapiens) (UniProt Q96RI1); experiment: qHTS assay to identify small molecule agonists of the farnesoid-X-receptor (FXR) signaling pathway (AID 743220; active = well fitted activation curve with a large enough effect in the signal ratio in the repeat runs, not every such curve was filed as active; the % refers to the signal ratio)
How it was run: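 FXR-UAS-bla HEK 293T cells carrying a UAS-driven beta-lactamase reporter were plated for 5 h at 37C/5% CO2, then exposed to DMSO-dissolved Tox21 10K compounds for 16 h at 37C. A LiveBLAzer B/G FRET substrate was loaded for 2 h at room temperature before fluorescence reading.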

[18] = qHTS assay to identify small molecule agonists of the endoplasmic reticulum stress response signaling pathway (AID 1159516; active = well fitted activation curve with a large enough effect in the signal ratio in the repeat runs, not every such curve was filed as active; the % refers to the signal ratio)
How it was run: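 Fluorescence at 460 and 530 nm (405 nm excitation) reports beta-lactamase from an ER stress response element in HeLa cells treated 5 hr at 37 C.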

[19] = target: Vitamin D3 receptor (Homo sapiens) (UniProt P11473); experiment: qHTS assay to identify small molecule antagonists of the vitamin D receptor (VDR) signaling pathway (AID 743223; active = well fitted inhibition curve with a large enough effect in the signal ratio in the repeat runs, not every such curve was filed as active; the % refers to the signal ratio)
How it was run: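 After VDR-bla cells are plated and left 4 h at 37C, DMSO-dissolved compounds and 3 nM (final) calcitriol agonist are added. Incubation continues 16 h at 37C; FRET beta-lactamase substrate then develops 2 h at room temperature.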

Measured: Potency

Oc1ccc(O)cc1
active: [11] 21.6 µM and 38.6 µM and 23.7 µM
not listed: [14] | [15] | [16] | [17] | [18] | [19]
inactive: all other assays above

Nc1ccccc1N
not listed: [5] | [12] | [16] | [17] | [18] | [19]
inactive: all other assays above

COc1c(Cl)c(Cl)c(Cl)c(Cl)c1Cl
not listed: [1] | [2] | [4] | [6] | [14] | [19]
inactive: all other assays above

C=C(C)C(=O)OCCOC(=O)C(=C)C
not listed: [1] | [3] | [6] | [16] | [17]
inactive: all other assays above

CC(=O)O[C@]1(C(C)=O)CC[C@H]2[C@@H]3C=C(Cl)C4=CC(=O)[C@@H]5C[C@@H]5[C@]4(C)[C@H]3CC[C@@]21C
48.9 µM (active) and inactive: [7]
not listed: [11] | [14] | [16] | [17]
inactive: all other assays above

OC[C@H]1O[C@@H]2O[C@H]3[C@H](O)[C@@H](O)[C@@H](O[C@H]4[C@H](O)[C@@H](O)[C@@H](O[C@H]5[C@H](O)[C@@H](O)[C@@H](O[C@H]6[C@H](O)[C@@H](O)[C@@H](O[C@H]7[C@H](O)[C@@H](O)[C@@H](O[C@H]8[C@H](O)[C@@H](O)[C@@H](O[C@H]1[C@H](O)[C@H]2O)O[C@@H]8CO)O[C@@H]7CO)O[C@@H]6CO)O[C@@H]5CO)O[C@@H]4CO)O[C@@H]3CO
not listed: [1] | [2] | [4] | [12] | [14] | [16] | [17] | [19]
inactive: all other assays above

Brc1cc(Oc2cc(Br)c(Br)c(Br)c2Br)c(Br)c(Br)c1Br
55.2 µM (active) and inactive: [3] | [12]
not listed: [1] | [14] | [15] | [16] | [17] | [19]
inactive: all other assays above

CCCCC(CC)COC(=O)c1ccc(N(C)C)cc1 (stereo unspecified)
not listed: [1] | [16]
inactive: all other assays above

Cc1ncc[nH]1
not listed: [1]
inactive: all other assays above

COC(C)COC(C)COC(C)CO (stereo unspecified)
not listed: [12]
inactive: all other assays above

CCC(C)CO (stereo unspecified)
not listed: [15]
inactive: all other assays above

CCCCC(CC)COP(=O)(OCC(CC)CCCC)OCC(CC)CCCC (stereo unspecified)
not listed: [12] | [15]
inactive: all other assays above

Cc1cccc(C(=O)O)c1
not listed: [12] | [16] | [17]
inactive: all other assays above

COC(=O)C1=C(C)NC(C)=C(C(=O)OCCN(C)Cc2ccccc2)C1c1cccc([N+](=O)[O-])c1 (stereo unspecified)
active: [3] 48.7 µM and 26.6 µM | [5] 24.4 µM and 29.8 µM | [7] 54.6 µM | [15] 60.8 µM | [11] 30.5 µM and 29.8 µM
inactive: [2] | [9] | [18] | [10] | [12]

O=C(c1ccccc1)c1ccccc1O
not listed: [2] | [4] | [15] | [16] | [17]
inactive: all other assays above

CC(=O)c1ccccn1
not listed: [1] | [6]
inactive: all other assays above

COC(=O)CCC(=O)OC
not listed: [12]
inactive: all other assays above

COC(=O)Nc1nc2ccc(S(=O)c3ccccc3)cc2[nH]1 (stereo unspecified)
not listed: [1] | [2] | [4] | [6] | [15] | [16] | [17] | [19]
inactive: all other assays above

O=C(/C=C/c1ccccc1)OCc1ccccc1
not listed: [1] | [14] | [15] | [16] | [17] | [19]
inactive: all other assays above

CCCCc1oc2ccccc2c1C(=O)c1cc(I)c(OCCN(CC)CC)c(I)c1
active: [1] 22.1 µM and 16.8 µM | [3] 15.6 µM and 23.7 µM | [5] 34.9 µM and 18.8 µM | [6] 34.9 µM and 29.8 µM | [7] 15.6 µM and 26.6 µM | [10] 39.2 µM | [15] 43.6 µM | [11] 19.5 µM and 26.6 µM
inactive: [17] | [19] | [9] | [18]

CC(=O)CC/C=C(\C)CCC=C(C)C
not listed: [2] | [4] | [6] | [12] | [15] | [16] | [17]
inactive: all other assays above

CCC(C)OC(=O)c1ccc(O)cc1 (stereo unspecified)
not listed: [8] | [12] | [15] | [16] | [17]
inactive: all other assays above

CCCCC/C=C/C=C/C=O
inactive and 49 µM (active): [7]
not listed: [8] | [15] | [18] | [19]
inactive: all other assays above

C/C=C/C(=O)O
not listed: [2] | [4] | [12] | [15] | [16] | [17]
inactive: all other assays above

c1ccc2sc(SSN3CCOCC3)nc2c1
active: [7] 19.5 µM and 49 µM | [11] 19.3 µM and 54.5 µM
not listed: [1] | [2] | [4] | [13] | [14] | [15] | [18]
inactive: all other assays above

CC(C)=CCC/C(C)=C\CO
not listed: [2] | [4] | [6] | [9] | [12]
inactive: all other assays above

Cc1cccc(N(C)C(=S)Oc2ccc3ccccc3c2)c1
15.5 µM (active) and inactive: [8]
not listed: [1] | [2] | [4] | [6]
inactive: all other assays above
